Tests used:
Conditions in all cases: concentration: 1 μM, replicates: in singlicate; n = 1
TAK1 = system: T1, TAK1
T1 construct: gene MAP3K7

TAOK1 = system: TAOK1
TAOK2 = system: TAOK2
TAOK3 = system: TAOK3
TBK1 = system: TBK1
TEC = system: TEC
TESK1 = system: TESK1
TGFBR1 = system: TGFBR1
TGFBR2 = system: TGFBR2
TIE1 = system: TIE1
TIE2 = system: T2, TIE2
T2 construct: gene TEK

TLK1 = system: TLK1
TLK2 = system: TLK2
TNIK = system: TNIK
TNK1 = system: TNK1
TNK2 = system: TNK2
TNNI3K = system: TNNI3K
TRKA = system: T3, TRKA
T3 construct: gene NTRK1

TRKB = system: TRKB
TRKC = system: T4, TRKC
T4 construct: gene NTRK3
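Further: KINOMEscan kinase panel screen.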

Structure (SMILES) | %Inh (TAK1) | %Inh (TAOK1) | %Inh (TAOK2) | %Inh (TAOK3) | %Inh (TBK1) | %Inh (TEC) | %Inh (TESK1) | %Inh (TGFBR1) | %Inh (TGFBR2) | %Inh (TIE1) | %Inh (TIE2) | %Inh (TLK1) | %Inh (TLK2) | %Inh (TNIK) | %Inh (TNK1) | %Inh (TNK2) | %Inh (TNNI3K) | %Inh (TRKA) | %Inh (TRKB) | %Inh (TRKC)
COc1ccc(-c2cc3c(C)nc(N)nc3n([C@H]3CC[C@H](OCCO)CC3)c2=O)cn1 | 19% | 0% | 0% | 0% | 6% | 0% | 6% | 0% | 3% | 0% | 0% | 14% | 0% | 0% | 34% | 0% | 1% | 0% | 0% | 0%
CCC(=O)c1c(-c2ccccc2)c2cc(Cl)ccc2c(=O)n1Cc1ccc(C(=O)O)cc1 | 0% | 0% | 0% | 0% | 0% | 10% | 6% | 11% | 0% | 0% | 0% | 0% | 0% | 0% | 0% | 0% | 0% | 0% | 0% | 0%
O=C(NCCNc1ccnc(Nc2ccc(F)cc2)n1)Nc1ccc2c(c1)OCO2 [GSK1379882] | 0% | 0% | 0% | 0% | 30% | 4% | 96.3% | 0% | 0% | 0% | 0% | 22% | 20% | 0% | 0% | 9% | 0% | 4% | 0% | 17%
Cc1nc(N(C)[C@H]2CN(C(=O)CC#N)CC[C@H]2C)c2cc[nH]c2n1 | 6% | 10% | 0% | 0% | 0% | 4% | 0% | 0% | 0% | 1% | 3% | 3% | 7% | 0% | 3% | 11% | 0% | 17% | 0% | 0%
Nc1ncnc2c1ncn2-c1ccc(Cl)cc1 [AH2635] | 0% | 0% | 0% | 0% | 15% | 9% | 4% | 0% | 6% | 0% | 0% | 0% | 0% | 0% | 0% | 0% | 0% | 14% | 0% | 16%
Cc1cccc(-c2nc(Nc3ccc4c(cnn4C)c3)c3ccccc3n2)n1 [GW876731] | 23% | 12% | 0% | 0% | 0% | 0% | 6% | – | 0% | 0% | 27% | 0% | 11% | 0% | 43% | 0% | 0% | 44% | 0% | 0%
COc1cc2nccc(Nc3cccc(Oc4ccccc4)c3)c2cc1OC.Cl [GW284543] | 0% | 0% | 0% | 0% | 0% | 45% | 3% | 41% | 0% | 9% | 12% | 0% | 0% | 0% | 0% | 12% | 10% | 34% | 5% | 2%
COc1cc2ncn(-c3cc(OCc4ccc(S(C)(=O)=O)cc4)c(C(N)=O)s3)c2cc1OC [GW869979] | 0% | 18% | 0% | 0% | 34% | 12% | 0% | 0% | 0% | 0% | 0% | 5% | 0% | 37% | 5% | 18% | 0% | 50% | 31% | 44%
O=C(Nc1n[nH]c2nc(-c3ccccc3)c(Br)cc12)C1CC1 [SB-708998] | 0% | 9% | 0% | 16% | 4% | 0% | 7% | 0% | 6% | 14% | 11% | 0% | 0% | 14% | 0% | 10% | 0% | 28% | 0% | 11%
CCC(=O)c1c(-c2ccccc2)c2cc(Cl)ccc2c(=O)n1Cc1cc(S(C)(=O)=O)n(CC(F)F)n1 | 0% | 8% | 11% | 0% | 24% | 0% | 11% | 7% | 0% | 0% | 2% | 0% | 0% | 0% | 0% | 0% | 0% | 0% | 0% | 1%
OCCCNc1nccc(-c2c(-c3cccc(C(F)(F)F)c3)nn3cc(C(F)(F)F)ccc23)n1 [GW630813] | 0% | 0% | 0% | 0% | 10% | 0% | 11% | 0% | 0% | 0% | 0% | 6% | 0% | 3% | 0% | 0% | 0% | 0% | 7% | 3%
CCS(=O)(=O)c1ccc(OC)c(Nc2ncc(-c3ccc(F)cc3)o2)c1.Cl [GW591947] | 0% | 0% | 0% | 0% | 3% | 0% | 1% | 0% | 0% | 0% | 0% | 0% | 0% | 0% | 0% | 12% | 8% | 15% | 0% | 0%
Nc1nc(N)c2nc(-c3ccccc3)[nH]c2n1 [SKF-12778] | 4% | 16% | 0% | 17% | 16% | 7% | 12% | 0% | 3% | 26% | 0% | 0% | 0% | 4% | 0% | 13% | 28% | 52% | 9% | 0%
CC(C)(C)c1ccc(C(=O)Nc2cn3cc(-c4ccccc4)ccc3n2)cc1 | 0% | 0% | 4% | 0% | 38% | 19% | 8% | 0% | 8% | 0% | 0% | 8% | 0% | 18% | 0% | 6% | 6% | 0% | 7% | 3%
Cc1ccc(-c2ccc3c(ccc4sc5c(c43)NC[C@@H](C)N=C5N(C)C)n2)cn1 | 7% | 0% | 0% | 0% | 0% | 9% | 0% | 0% | 13% | 0% | 0% | 0% | 0% | 2% | 34% | 0% | 0% | 0% | 0% | 0%
